This note sets out measurements from PubChem BioAssay (NCATS).

Records with an inconclusive call do not appear. Active and inactive are the calls of the source. Calls come from the whole dose curve; as a rule, active = well fitted cell-killing curve with a large enough effect; inconclusive = small, poorly fitted or top-dose-only effect; inactive = no such curve, though single readings can be large or run the other way.
% is set by controls: 0 for no effect and ±100 for the full control effect.

The assay can be described thus: qHTS of pediatric cancer cell lines to identify multiple opportunities for drug repurposing: Primary screen for Rh30 cells (AID 1347107). Note: nearly all actives have a fitted effect of over 75% in size. Conditions: Rh30 rhabdomyosarcoma viability, CellTiter-Glo luminescence, 48 h; series mostly up to 46 µM. The text has this: Drug repurposing or repositioning has been offered as a strategy for drug development in oncology programs. This approach has special potential for childhood cancers and other rare or orphan diseases, where the expected return on new drug development has been a disincentive to pharmaceuticals.
In this project we exploit the poly-pharmacology of drugs to discover new indications via phenotypic screening of a panel of 19 well-characterized cell lines derived from solid tumors seen in children and adolescents. The goal is to identify approved drugs with previously unrecognized anticancer properties that has the potential to reveal new mechanisms and biological processes involved in carcinogenesis or drug resistance. We employed a titration-based paradigm (quantitative high-throughput screening or qHTS), where all compounds were tested at multiple concentrations for their effect on cell viability. Concentration-response curves (CRCs) were derived directly from the primary screen, and both potency and efficacy values were used to identify compounds with robust bioactivity profiles. We screened the NIH Chemical Genomics Center (NCGC) Pharmaceutical Collection (NPC) and Mechanism Interrogation Plate (MIPE) small molecule collections of approved and investigational compounds against these cell lines; and measured metabolically active cells after 48 hours of compound treatment as a proxy for cell viability.
Assay Submitter: Nathalia J. Martinez, National Center for Advancing Translational Sciences, National Institutes of Health, Rockville, MD, USA; email: natalia.martinez@nih.gov
[1] Shen, M et al. Quantitative high-throughput phenotypic screening of pediatric cancer cell lines identifies multiple opportunities for drug repurposing. Oncotarget 2017 Dec 19;9(4):4758-4772. PMID 29435139.
The cells were obtained from University of North Carolina (UNC), Pediatric Preclinical Testing Program (PPT), and Coriell Institute (CI).
qHTS cell viability assay:
Cells were assayed in growth media at a density of 500-1,000 cells/well. Five microliters of cells were dispensed into 1,536-well, white, solid-bottom, TC-treated plates (Greiner Bio One) using a multidrop dispenser and incubated at 37 degrees C, 5% CO2, under a humidified atmosphere for 5 hours. Twenty-three nanoliters of compounds and controls (neutral control DMSO or positive control bortezomib at final concentration of 2.3 µM) were subsequently transferred by Kalypsys pintool. For primary screens, the MIPE collection was tested at 11-point dilutions (final concentrations range from 0.78 nM to 46 µM) and the NPC collection at 8-point dilutions (final concentrations range from 0.59 nM to 46 µM). Compounds tested in follow-up screens were assayed at 11-point dilutions. Cells were incubated for 48 hours, followed by addition of 3 µL of CellTiter-Glo (Promega). After a 15 min incubation at room temperature, samples were analyzed for luminescence intensity using a ViewLux High-throughput CCD imager equipped with clear filters.
In general terms: qHTS replaces the single test concentration by a dilution series.
On to `CN1CCCCC1CCN1c2ccccc2Sc2ccc(S(C)=O)cc21` (stereo not given), for which the result was inactive.

With `CC1(C)OC(=O)NC1=O`, the compound was classed as inactive.

Turning to `O=C(O)CN1C(=O)c2cccc3cccc(c23)C1=O`, the compound was called inactive.

With `Cc1ccc(C(C)C)cc2c(C)ccc1-2`, the call was inactive.

As to `CN1[C@@H]2CC[C@H]1CC(OC(=O)C(O)c1ccccc1)C2` (stereo not given in full), the compound was called inactive.

In the case of `CC(=O)OCC(=O)[C@@]1(O)CC[C@H]2[C@@H]3CCC4=CC(=O)CC[C@]4(C)[C@H]3C(=O)C[C@@]21C`, the compound was classed as inactive.

In the case of `NC(CSCC(=O)O)C(=O)O` (stereo not given), the outcome was inactive.

As for `CCCCN1CCCC[C@H]1C(=O)Nc1c(C)cccc1C`, the outcome was inactive.

On to `O=C(CCCN1CCN(c2ccccn2)CC1)c1ccc(F)cc1`, for which the outcome was inactive.

On to `O=C(O)[C@@H]1CSCN1`, for which the result was inactive.

For `N[C@@H](CSCCCO)C(=O)O`, the outcome was inactive.

On to `COc1cc(C(=O)N2CCOCC2)cc(OC)c1OC`, for which the call was inactive.

On to `COc1ccccc1O`, for which the outcome was inactive.

In the case of `CN1CCOC(c2ccccc2)c2ccccc2C1` (stereo not given), the result was inactive.

On to `CC1=C(CC(=O)O)c2cc(F)ccc2/C1=C\c1ccc(S(C)=O)cc1` (stereo not given), for which the compound was called inactive.

Turning to `COc1ccc2c(c1)C(=O)N(CCc1ccc(S(=O)(=O)NC(=O)NC3CCCCC3)cc1)C(=O)C2(C)C`, the result was inactive.

Consider `COc1ccc2cc1Oc1cc3c(cc1OC)CC[N+](C)(C)[C@H]3Cc1ccc(cc1)Oc1c(OC)c(OC)cc3c1[C@@H](C2)[N+](C)(C)CC3`, for which the compound was classed as inactive.

As for `Cc1cccc(C)c1NC(=O)CN(CC(=O)O)CC(=O)O`, the compound was classed as inactive.

`N[C@H]1C(O)O[C@H](CO)[C@@H](O)[C@@H]1O` (stereo not given in full): the compound was called inactive.

`N[C@H](C(=O)O)c1ccc(O)cc1`: the compound was classed as inactive.

Consider `C[C@]12CC[C@@H]3c4ccc(O)cc4CC[C@H]3[C@@H]1CCC2=O`, for which the compound was classed as inactive.

`CCCCC(CC)COC(=O)c1ccccc1O` (stereo not given): the outcome was inactive.

With `O=c1[nH]cnc2c1ncn2[C@@H]1O[C@H](CO)[C@@H](O)[C@H]1O`, the compound was called inactive.

For the compound `Oc1ccc(C(O)CNCCCCCCNCC(O)c2ccc(O)c(O)c2)cc1O` (stereo not given), the outcome was inactive.

For the compound `C#CCN(C)Cc1ccccc1`, the compound was called inactive.

In the case of `COc1cc2[nH]c(=O)[nH]c(=O)c2cc1OC`, the outcome was inactive.

Regarding `C[C@@H]1CC[C@@]2(OC1)O[C@H]1C[C@H]3[C@@H]4CC[C@H]5C[C@@H](O)CC[C@]5(C)[C@H]4CC(=O)[C@]3(C)[C@H]1[C@@H]2C`, the activity change, negative = cytotoxic was 18.9% [at 4.84 µM] (inactive).

As for `NCC(=O)CCC(=O)O`, the compound was classed as inactive.

On to `NC(=O)NNc1ccccc1`, for which the compound was classed as inactive.

Regarding `C[C@H](N)[C@H](O)c1cccc(O)c1`, the result was inactive.

Regarding `NC(N)=NCCC[C@H](N)C(=O)O`, the activity change, negative = cytotoxic was 18% [at 4.84 µM] (inactive).

For the compound `O=C1O[C@H](CO)[C@@H](O)[C@H](O)[C@H]1O`, the outcome was inactive.

Take `CN(C)CCOC(C)(c1ccccc1)c1ccccn1` (stereo not given): the compound was classed as inactive.

For the compound `C[C@]12CC[C@@H]3c4ccc(O)cc4CC[C@H]3[C@@H]1CC[C@@H]2OC(=O)CCC1CCCC1`, the result was inactive.

On to `Cc1cc2nc3c(=O)[nH]c(=O)nc-3n(C[C@H](O)[C@H](O)[C@H](O)CO)c2cc1C`, for which the compound was classed as inactive.

`Oc1cccc(O)c1`: the result was inactive.

`NC(=O)c1ncn([C@@H]2O[C@H](CO)[C@@H](O)[C@H]2O)n1`: the call was inactive.

Take `C[C@@H]1CN(c2c(F)c(F)c3c(=O)c(C(=O)O)cn(C4CC4)c3c2F)C[C@H](C)N1`: the compound was called inactive.

With `CC(=O)CCC(=O)O`, the compound was classed as inactive.

For `NS(=O)(=O)c1cc2c(cc1C(F)(F)F)NC(Cc1ccccc1)NS2(=O)=O` (stereo not given), the compound was called inactive.
